# Data taken from article PMC5700166.
# Positions count from the first letter of the chain named.
# Tests used:
# Test in all cases: protein-binding microarray (PBM); PBM: ~300 nM protein, 6 mM HEPES pH 7.8, 80 mM KCl, 0.5 mM EDTA, 0.5 mM EGTA, 6% glycerol, 35 ng/ul poly-dIdC, 1% milk, 1 h, room temperature; Ap Aiptasia and Nv Nematostella (sea anemones) / Co Capsaspora / Aq Amphimedon (sponge) / Dm Drosophila / Hu human; RHD is the Rel homology domain; high values mean tight binding
# Settings in all cases: dsDNA, one strand shown
# GST-Ap-NF-kB RHD = biological target: T1, GST-Ap-NF-kB RHD (Exaiptasia pallida (Aiptasia), UniProt A0A913YAJ5 2-422)
# T1 sequence: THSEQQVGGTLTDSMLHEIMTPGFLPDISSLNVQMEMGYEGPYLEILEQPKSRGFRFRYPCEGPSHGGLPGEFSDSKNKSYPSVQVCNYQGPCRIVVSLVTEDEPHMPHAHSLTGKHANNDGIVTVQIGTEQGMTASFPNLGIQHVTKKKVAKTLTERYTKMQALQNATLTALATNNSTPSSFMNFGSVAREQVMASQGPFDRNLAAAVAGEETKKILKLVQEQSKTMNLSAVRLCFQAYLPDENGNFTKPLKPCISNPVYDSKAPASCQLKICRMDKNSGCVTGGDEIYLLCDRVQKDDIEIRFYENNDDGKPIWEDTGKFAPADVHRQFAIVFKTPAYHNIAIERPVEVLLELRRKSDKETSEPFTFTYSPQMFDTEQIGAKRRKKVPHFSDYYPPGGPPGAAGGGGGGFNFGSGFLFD
# [1] = biological target: T2, GST-Nv-NF-kB (Cys allele) (Nematostella vectensis, UniProt E5G601 2-411)
# T2 sequence: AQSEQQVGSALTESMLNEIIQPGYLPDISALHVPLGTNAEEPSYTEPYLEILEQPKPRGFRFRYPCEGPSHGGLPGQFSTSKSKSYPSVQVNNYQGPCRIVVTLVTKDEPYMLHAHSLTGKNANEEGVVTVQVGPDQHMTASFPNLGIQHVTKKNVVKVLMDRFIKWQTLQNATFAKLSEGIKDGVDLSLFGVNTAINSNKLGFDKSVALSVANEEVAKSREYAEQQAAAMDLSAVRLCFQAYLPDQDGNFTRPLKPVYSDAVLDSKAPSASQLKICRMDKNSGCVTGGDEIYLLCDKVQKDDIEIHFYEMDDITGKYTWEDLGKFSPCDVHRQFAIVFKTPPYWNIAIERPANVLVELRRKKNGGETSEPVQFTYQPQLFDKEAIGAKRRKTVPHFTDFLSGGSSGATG
# [2] = biological target: T3, GST-Nv-NF-kB (Ser allele) (Nematostella vectensis, UniProt A7UNT2 2-411)
# T3 sequence: T2 sequence with Q21R, C66S, S207N, E215Q, V217A, E225K, A268E, D399E
# GST-Co-NF-kB = biological target: T4, GST-Co-NF-kB (Capsaspora owczarzaki, UniProt F1ARL5 200-546)
# T4 sequence: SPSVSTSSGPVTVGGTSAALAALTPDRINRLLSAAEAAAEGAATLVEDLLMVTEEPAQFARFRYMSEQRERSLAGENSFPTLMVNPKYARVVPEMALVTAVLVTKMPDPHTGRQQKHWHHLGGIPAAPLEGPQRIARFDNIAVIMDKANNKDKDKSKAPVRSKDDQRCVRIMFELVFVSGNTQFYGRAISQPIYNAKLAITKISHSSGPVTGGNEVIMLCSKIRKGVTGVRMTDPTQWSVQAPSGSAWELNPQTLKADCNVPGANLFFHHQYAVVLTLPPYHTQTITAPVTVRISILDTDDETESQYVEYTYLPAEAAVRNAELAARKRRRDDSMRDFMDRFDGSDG
# GST-Dm-Relish = biological target: T5, GST-Dm-Relish (Drosophila melanogaster, UniProt Q94527 99-473)
# T5 sequence: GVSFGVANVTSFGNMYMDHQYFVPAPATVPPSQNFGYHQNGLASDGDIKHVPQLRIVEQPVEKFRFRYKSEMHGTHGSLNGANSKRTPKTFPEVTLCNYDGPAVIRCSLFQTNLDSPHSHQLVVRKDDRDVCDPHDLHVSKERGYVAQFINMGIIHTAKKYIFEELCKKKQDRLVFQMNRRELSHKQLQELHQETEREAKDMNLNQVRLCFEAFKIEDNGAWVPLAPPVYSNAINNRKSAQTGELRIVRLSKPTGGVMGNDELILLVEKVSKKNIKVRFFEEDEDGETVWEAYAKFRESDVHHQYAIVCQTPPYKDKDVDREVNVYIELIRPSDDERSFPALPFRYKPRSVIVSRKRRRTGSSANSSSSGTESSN
# GST-Aq-NF-kB = biological target: T6, GST-Aq-NF-kB (Amphimedon queenslandica, UniProt A9Y5G7 2-389)
# T6 sequence: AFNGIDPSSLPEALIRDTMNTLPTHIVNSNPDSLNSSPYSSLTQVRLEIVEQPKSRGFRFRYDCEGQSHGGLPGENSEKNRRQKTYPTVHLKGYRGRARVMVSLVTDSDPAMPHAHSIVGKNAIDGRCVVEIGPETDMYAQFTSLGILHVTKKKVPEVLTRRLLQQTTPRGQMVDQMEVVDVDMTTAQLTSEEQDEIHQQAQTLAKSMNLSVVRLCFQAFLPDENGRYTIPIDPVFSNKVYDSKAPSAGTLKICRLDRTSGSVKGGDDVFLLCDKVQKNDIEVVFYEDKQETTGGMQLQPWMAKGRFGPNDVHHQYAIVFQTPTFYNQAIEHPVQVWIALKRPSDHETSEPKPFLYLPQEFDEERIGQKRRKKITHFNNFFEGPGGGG
# GST-Hu-p50 = GST-Hu-p50 (Homo sapiens, UniProt P19838 7-356)
# GST-Hu-p50, sequence (P19838 7-356): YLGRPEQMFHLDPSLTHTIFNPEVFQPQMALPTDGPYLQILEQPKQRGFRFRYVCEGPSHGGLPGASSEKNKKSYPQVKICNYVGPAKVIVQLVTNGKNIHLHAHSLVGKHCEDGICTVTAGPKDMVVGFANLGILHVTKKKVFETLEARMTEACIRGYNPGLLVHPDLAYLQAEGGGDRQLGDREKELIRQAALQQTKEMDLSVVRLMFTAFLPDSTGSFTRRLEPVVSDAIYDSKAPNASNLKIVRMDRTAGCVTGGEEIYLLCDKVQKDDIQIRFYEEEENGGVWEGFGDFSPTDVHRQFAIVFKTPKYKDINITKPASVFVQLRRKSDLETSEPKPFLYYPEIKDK
Sequence,binding signal (GST-Ap-NF-kB RHD) [z-score],binding signal [1] [z-score],binding signal [2] [z-score],binding signal (GST-Co-NF-kB) [z-score],binding signal (GST-Dm-Relish) [z-score],binding signal (GST-Aq-NF-kB) [z-score],binding signal (GST-Hu-p50) [z-score]
CCGATTAACATCAGAGTTTCCCCTGATGTTAATCGGGTCTTGATTCGCTTGACGCTGCTG,7.08,8.35,9.96,7.72,4.61,6.33,6.14
CCGATTAACATCAGGGGATTTGATGATGTTAATCGGGTCTTGATTCGCTTGACGCTGCTG,6.34,6.28,8.85,2.37,4.27,4.26,6.12
CCGATTAACATCAGGGGGGACCCTGATGTTAATCGGGTCTTGATTCGCTTGACGCTGCTG,6.34,4.19,3.73,4.11,6.14,5.92,4.27
CCGATTAACATCAAGTATCCCCCTGATGTTAATCGGGTCTTGATTCGCTTGACGCTGCTG,6.69,5.06,6.27,7.27,4.38,4.99,5.34
CCGATTAACATCAGTAATCCCCATGATGTTAATCGGGTCTTGATTCGCTTGACGCTGCTG,6.5,5.74,6.91,3.87,6.04,4.5,5.31
CCGATTAACATCAAAATAACCCCTGATGTTAATCGGGTCTTGATTCGCTTGACGCTGCTG,6.69,5.59,5.3,3.27,4.93,5.19,5.2
CCGATTAACATCAGGGCTGCCCCTGATGTTAATCGGGTCTTGATTCGCTTGACGCTGCTG,4.09,3.62,1.89,1.21,4.09,6.85,3.48
CCGATTAACATCAGGGGAGATAATGATGTTAATCGGGTCTTGATTCGCTTGACGCTGCTG,5.17,5.28,5.56,6.03,1.79,2.74,3.67
CCGATTAACATCAGGGGAGGGACTGATGTTAATCGGGTCTTGATTCGCTTGACGCTGCTG,4.36,4.69,4.55,2.92,3.83,5.21,3.82
CCGATTAACATCAATTTCCCCCATGATGTTAATCGGGTCTTGATTCGCTTGACGCTGCTG,7.52,7.6,8.86,10.7,4.97,6.34,6.86
CCGATTAACATCAGGGGACTCCATGATGTTAATCGGGTCTTGATTCGCTTGACGCTGCTG,6.58,4.64,4.65,1.82,7.69,4.63,4.91
CCGATTAACATCAAAACATCCCCTGATGTTAATCGGGTCTTGATTCGCTTGACGCTGCTG,6.41,8.11,8.22,4.63,8.65,7.07,5.91
CCGATTAACATCAATTTCCCCCGTGATGTTAATCGGGTCTTGATTCGCTTGACGCTGCTG,7.85,6.59,8.85,12.3,5.65,6.15,6.52
CCGATTAACATCACAGTTCCCCCTGATGTTAATCGGGTCTTGATTCGCTTGACGCTGCTG,6.94,6.16,7.51,8.18,3.79,4.7,5.66
CCGATTAACATCAACTCTCCCCCTGATGTTAATCGGGTCTTGATTCGCTTGACGCTGCTG,5.78,4.61,5.62,7.94,2.14,4.72,4.41
CCGATTAACATCAGATATCCCCCTGATGTTAATCGGGTCTTGATTCGCTTGACGCTGCTG,7.25,6.62,7.52,6.39,5.78,5.89,5.59
CCGATTAACATCAGGGGAACTTATGATGTTAATCGGGTCTTGATTCGCTTGACGCTGCTG,7.4,8.58,8.41,7.21,7.11,6.48,5.95
CCGATTAACATCAGGGGGTTGACTGATGTTAATCGGGTCTTGATTCGCTTGACGCTGCTG,4.64,3.2,3.62,1.93,4.51,3.95,4.25
CCGATTAACATCAACATTACCCCTGATGTTAATCGGGTCTTGATTCGCTTGACGCTGCTG,2.39,2.88,3.43,4.07,1.42,2.86,3.24
